Drawing on PubChem BioAssay (NCATS), this text covers Potency for 33 compounds.

Values joined by “and” are separate entries in the source; they are usually repeats but may differ in a detail not shown here. Equal entries are not always repeated. Records with an inconclusive call do not appear. Active and inactive are the calls of the source. Calls come from the whole dose curve; as a rule, active = well fitted curve in the direction sought with a large enough effect; inconclusive = small, poorly fitted or top-dose-only effect, or another doubt; inactive = no such curve, though single readings can be large; an effect the other way counts as inactive or inconclusive.

A short description of test [1]: Viability qHTS for spleen associated tyrosine kinase inhibitor (SYKi) drug resistant MV4-11 cells (AID 1963824). Note: nearly all actives have a fitted effect of over 35% in size. The gist of the method: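 SYK-inhibitor-resistant MV4-11 AML cells were seeded at 500 per well onto compound and cultured 72 hours (37 °C, 5% CO2). CellTiter-Glo was then added, and after 10 min at room temperature, luminescence gave viability.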
(In general: Quantitative high-throughput screening tests each substance at several concentrations.)

A short description of test [2]: Cellular viability qHTS for adrenocortical cancer (ACC) cell line NCI-H295R (AID 1963990). Note: nearly all actives have a fitted effect of over 60% in size. The procedure, abridged: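 Readout: CellTiter-Glo luminescence, 20 min RT. Exposure: 48 h, 37C/5% CO2. Cells: NCI-H295R, ITS-DMEM serum-free. Range: up to 46 uM. Analysis: 4PL fit, IC50 plus efficacy.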
Potency is the fitted concentration of half-maximal effect.

In the case of `COC(=O)C1=C(C)NC(C)=C(C(=O)OC(C)(C)CN(C)CCC(c2ccccc2)c2ccccc2)C1c1cccc([N+](=O)[O-])c1` (stereo unspecified), the Potency in test [1] is 9.44 µM (active); in test [2] it was 20.6 µM (active).

With `C#C[C@]1(OC(C)=O)CC[C@H]2[C@@H]3CCC4=C[C@@H](OC(C)=O)CC[C@@H]4[C@H]3CC[C@@]21C`, the Potency is 21.1 µM (active) and 14.6 µM (active) in test [1]; 20.6 µM (active) in test [2].

With `CN1CCC[C@@H]1CCO[C@](C)(c1ccccc1)c1ccc(Cl)cc1`, the values for the Potency in test [1] and in test [2] were 18.8 µM (active) and 20.6 µM (active), respectively.

Regarding `CCN(C)S(=O)(=O)Nc1ccc(F)c(C(=O)c2c[nH]c3ncc(-c4cnc(C5CC5)nc4)cc23)c1F`, the Potency in test [1] is 4.68 µM (active); in test [2], 28.2 µM (active).

Take `CCNCCS(=O)(=O)NC[C@@]1(c2ccccc2)SC(NC(=O)C(C)(C)C)=NN1C(=O)C(C)(C)C`: the Potency in test [1] was 0.003 µM (active); in test [2] it was 0.316 µM (active).

Regarding `O=c1cc(-c2ccccc2)oc2ccccc12`, in test [1], the Potency was 21.5 µM (active). Also, the Potency result in test [2] is “inactive”.

For the compound `CCC(=O)c1ccc2c(c1)N(CCCN(C)C)c1ccccc1S2`, the Potency in test [1] was 21.1 µM (active); in test [2], 14.6 µM (active).

Consider `Cc1c(NC(C)C)c(=O)n(-c2ccccc2)n1C`, for which the Potency entry in test [1] and in test [2] was “inactive” in each case.

On to `COc1cc2c(NC3CCN(C)CC3)nc(N3CCCN(C)CC3)nc2cc1OCCCN(C)C`, for which the Potency in test [1] was 18.6 µM (active). In addition, the Potency result in test [2] is “inactive”.

With `O=C(NOCCO)c1cc(CN2OCCCC2=O)c(F)c(F)c1Nc1ccc(I)cc1F`, the Potency in test [1] is 0.0651 µM (active); in test [2], 25.1 µM (active).

Regarding `COC[C@@H](c1ccc(C(F)(F)F)cc1)N1CCN(C2(C)CCN(C(=O)c3c(C)ncnc3C)CC2)C[C@@H]1C`, the Potency in test [1] is 18.6 µM (active). Further, in test [2], the Potency result is “inactive”.

As to `CS(=O)(=O)Nc1cc2occ(NC=O)c(=O)c2cc1Oc1ccccc1`, the Potency entry in test [1] and in test [2] was “inactive” in each case.

Regarding `Nc1ncc(C(=O)NC2CN(C(=O)C3CC3)C2)c2ccc(-c3cccc(F)c3)nc12`, the Potency in test [1] was 7.42 µM (active). Besides, the Potency result in test [2] was “inactive”.

Consider `CN1CCN(CCC(=O)N2c3ccccc3Sc3ccc(C(F)(F)F)cc32)CC1`, for which the Potency in test [1] is 23.7 µM (active); in test [2], 23.1 µM (active).

`CC1CC(OC(=O)c2ccccc2O)CC(C)(C)C1` (stereo unspecified): the Potency result in test [1] and in test [2] was “inactive” throughout.

In the case of `O=C(O)c1ccccc1Nc1cccc(C(F)(F)F)c1`, the Potency entry in test [1] and in test [2] was “inactive” each time.

In the case of `C[C@@H]1COCCN1c1cc(-c2ccnn2C)c2ccnc(-c3ccn[nH]3)c2n1`, the Potency is 0.0934 µM (active) in test [1] and 0.158 µM (active) in test [2].

With `CCS(=O)(=O)CCn1c([N+](=O)[O-])cnc1C`, the Potency result in test [1] is “inactive”. Further, the Potency in test [2] is 25.9 µM (active).

As for `OCc1c[nH]c2ccccc12`, the figures for the Potency in test [1] and in test [2] were 24.3 µM (active) and 22.4 µM (active), respectively.

Turning to `Cc1nc([C@](C)(O)CO)sc1-c1cnc(N)c(O[C@H](C)c2cc(F)ccc2-n2nccn2)c1`, the values for the Potency in test [1] and in test [2] were 8.33 µM (active) and 2.82 µM (active), respectively.

For the compound `COc1cc2ncnc(Nc3cccc(Cl)c3F)c2cc1OC(=O)N1CCN(C)C[C@H]1C`, the Potency in test [1] was 7.31 µM (active). Also, the Potency entry in test [2] was “inactive”.

On to `O=C(/C=C/c1ccccc1)NCCO`, for which the Potency entry in test [1] is “inactive”. Moreover, the Potency in test [2] was 14.6 µM (active).

For `CC[N+]1(CC)CCC(=C(c2ccccc2)c2ccccc2)C1C` (stereo unspecified), in test [1], the Potency was 8.2 µM (active). The Potency entry in test [2] is “inactive”.

Turning to `COc1ccc2[nH]c(S(=O)Cc3ncc(C)c(OC)c3C)nc2c1` (stereo unspecified), the Potency in test [1] was 1.64 µM (active). The Potency result in test [2] was “inactive”.

With `CC(=O)OCC(=O)[C@@]1(O)CCC2C3CCC4=CC(=O)CC[C@]4(C)C3[C@@H](O)C[C@@]21C` (stereo partly specified), the Potency entry in test [1] and in test [2] was “inactive” throughout.

With `NS(=O)(=O)c1ccc(NC(=S)N2CCN(C/C=C/c3ccccc3)CC2)cc1`, the Potency in test [1] is 14.8 µM (active). The Potency entry in test [2] was “inactive”.

Take `Cc1cc(C)c2c(c1)[C@@H](N(Cc1cc(C(F)(F)F)cc(C(F)(F)F)c1)c1nnn(C)n1)CCCN2CC1CCC(C(=O)O)CC1` (stereo partly specified): the Potency in test [1] was 18.6 µM (active). Besides, in test [2], the Potency result was “inactive”.

In the case of `CN(Cc1ccccc1)C(=O)c1ccc(S(=O)(=O)Nc2ccccc2)cc1`, the Potency in test [1] was 14.8 µM (active). The Potency entry in test [2] was “inactive”.

As to `NC(=O)c1cc[n+](CC2=C(C(=O)[O-])N3C(=O)[C@@H](NC(=O)Cc4cccs4)[C@H]3SC2)cc1`, the Potency entry in test [1] and in test [2] was “inactive” each time.

With `CCc1cccc2c3c([nH]c12)[C@@](CC)(CC(=O)O)OCC3`, in test [1], the Potency was 14.8 µM (active). Further, in test [2], the Potency result is “inactive”.

Take `Cc1cc2cc(Oc3ccnc(Nc4cccc(CS(=O)(=O)NCCN(C)C)c4)n3)ccc2[nH]1`: the figures for the Potency in test [1] and in test [2] were 1.86 µM (active) and 25.1 µM (active), respectively.

In the case of `CCN1/C(=C/C=C/c2sc3ccccc3[n+]2CC)Sc2ccccc21`, the values for the Potency in test [1] and in test [2] were 0.058 µM (active) and 10 µM (active), respectively.

With `CN[C@@H](C)C(=O)N[C@H](C(=O)N1CCC[C@H]1C(=O)Nc1snnc1-c1ccccc1)C1CCCCC1`, the Potency in test [1] is 0.132 µM (active). Further, the Potency result in test [2] was “inactive”.
